# A selection: hits, their analogues and other compounds. The true share with any hit is near 0.31%.
# TRPV1 agonist – human TRPV1 agonism; Q8NER1; TRPV1-expressing cells, Fluo-8 calcium influx, agonist mode; activation, % at 8.33 µM; hit rate 0.19% among 320,000; AID 540275; in the data active = activation above about 80%; inconclusive = between about 30% and that limit; also: 0% is about no effect
# Target sequence (Q8NER1 whole entry, looked up): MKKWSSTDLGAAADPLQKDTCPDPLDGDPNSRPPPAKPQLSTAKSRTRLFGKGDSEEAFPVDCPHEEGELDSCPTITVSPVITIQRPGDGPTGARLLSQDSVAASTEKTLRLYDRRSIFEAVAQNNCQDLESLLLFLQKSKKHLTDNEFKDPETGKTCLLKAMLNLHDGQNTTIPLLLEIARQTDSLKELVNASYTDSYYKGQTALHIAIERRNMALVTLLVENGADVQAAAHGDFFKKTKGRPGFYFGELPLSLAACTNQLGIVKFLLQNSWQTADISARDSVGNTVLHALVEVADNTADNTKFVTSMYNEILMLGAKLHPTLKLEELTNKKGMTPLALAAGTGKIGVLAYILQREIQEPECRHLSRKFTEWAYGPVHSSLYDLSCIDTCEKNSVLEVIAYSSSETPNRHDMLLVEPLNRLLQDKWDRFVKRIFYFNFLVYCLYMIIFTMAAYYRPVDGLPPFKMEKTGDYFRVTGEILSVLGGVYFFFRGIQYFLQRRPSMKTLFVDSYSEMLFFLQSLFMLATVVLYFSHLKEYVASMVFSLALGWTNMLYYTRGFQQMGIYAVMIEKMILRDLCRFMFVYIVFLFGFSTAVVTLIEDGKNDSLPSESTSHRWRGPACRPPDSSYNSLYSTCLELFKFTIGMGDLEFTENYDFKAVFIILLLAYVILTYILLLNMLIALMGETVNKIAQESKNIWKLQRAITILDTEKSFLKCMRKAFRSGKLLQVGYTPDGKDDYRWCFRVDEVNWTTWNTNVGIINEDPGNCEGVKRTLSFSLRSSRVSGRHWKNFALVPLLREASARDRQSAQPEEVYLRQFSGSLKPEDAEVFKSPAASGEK
#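 Fluo-8 calcium influx in TRPV1-expressing cells, kinetic read (ex 480/em 520 nm). Compound added and read 3 min for agonist activity, followed by capsaicin at EC20 final and 2 min further read for enhancement.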
# TRPML1 inh – blocks the human TRPML1 channel. TRPML1-inducible cells, Ca2+ dye fluorescence, FDSS; hits give low values; inhibition of EC80 agonist-evoked calcium signal. AID 624415. hit rate 0.02% among 390,000. activity change, negative = inhibition, % (test concentration not listed). Q9GZU1; in the data active = activity change below about -50%; inconclusive = between about -30% and that limit;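 also: stimulus is agonist 54-4 at its EC80 concentration; % is scaled to controls: 0 for no effect and ±100 for the full control effect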
#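 TRPML1-DL cells, Tet-induced overnight (~16 h, 37 °C) at 1,500 cells/well, were loaded with Ca8 no-wash dye plus quencher for 45-90 min at room temperature. Compounds were pinned during FDSS kinetic reading; agonist 54-4 at EC80 (4 uM final) then added.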
# TRPV1 potentiator – potentiators of human vanilloid receptor 1 (TRPV1). Q8NER1. TRPV1-expressing cells, Fluo-8 calcium influx, capsaicin EC20 potentiation. potentiation, % at 8.33 µM. hit rate 0.02% among 320,000; in the data active = potentiation above about 80%; inconclusive = between about 30% and that limit; also: 0% is about no effect
#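 TRPV1-expressing cells were cultured overnight at 35.5C and loaded with Fluo-8 calcium dye for 40 to 90 min at room temperature. After a 10 s baseline, compound was added and calcium influx was read kinetically for 3 min (ex 480/em 520 nm).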
# TRPML1 ag – human mucolipin-1 channel agonism; Q9GZU1; TRPML1-expressing cells, Ca2+ dye fluorescence, FDSS; activation, % (test concentration not listed); hit rate 0.12% among 410,000; AID 624414; in the data active = activation above about 50%; inconclusive = mostly about 30% to 49%; also: 0% is about no effect
#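 In this qHTS format, compounds were pin-transferred onto Ca8-dye-loaded TRPML1-DL cells induced with Tet overnight, and intracellular Ca2+ fluorescence was recorded kinetically for 110 s after a 10 s baseline. A subsequent 4uM final 54-4 (EC80) addition followed by a second 110 s read served as the antagonist phase.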
# An asterisk follows results filed as active; u = inconclusive; x = not tested or not shown; ! = not active in a repeat.
SMILES,TRPV1 agonist,TRPML1 inh,TRPV1 potentiator,TRPML1 ag
CCC(=O)N1CCN(c2nc(-c3ccccc3)c3c(c2C#N)CCCC3)CC1,101.8*,-6.9,-0.6,-0.4
O=C(Nc1cccnc1)c1ccc(F)cc1,17.6,-1.8,-15.6,-0.5
Cc1ccc(-c2csc(NC(=O)CN3CCOCC3)n2)cc1C,94.9*,10.0,-14.1,-0.2
COc1cc2cc(C)c3nnc(SCC(=O)Nc4cc(C)on4)n3c2cc1OC,-8.6,-23.0,107.8*,-0.8
CC1=C(C(=O)Nc2cccc(Cl)c2)C2(CCCCCC2)OC1=O,x,-20.9,x,-0.3
Cc1ccc(S(=O)(=O)N2C[C@H]3C(=O)C[C@@H](c4ccccc4)N(S(=O)(=O)c4ccc(C)cc4)[C@H]3C[C@H]2c2cccc(C)c2)cc1,x,u,x,93.1*
O=C(c1cnn(-c2cccc(F)c2)c1-n1cccc1)N1CCN(c2ccccc2F)CC1,x,-12.8,x,70.6*
C#Cc1ccc(NC(=O)C2(C)CCN2C(=O)CC(c2ccccc2)c2ccccc2)cc1 (centres undefined),x,x,x,0.0
CCNc1ccc2noc3c2c1C(=O)c1ccccc1-3,u,4.2,-1.8,62.8*
CC1CCN(S(=O)(=O)c2ccc3c(ccc(=O)n3CC(=O)NCc3ccccc3Cl)c2)CC1,x,-16.4,x,0.3
COc1cc(-c2nc3ncccn3c2Nc2ccc(C)cc2C)ccc1O,x,13.6,x,-0.2
COc1ccc(C(=O)C=Cc2ccc3c(c2)OCO3)cc1OC,x,18.6,x,0.2
COc1cc(/C=C/C(=O)CC(=O)/C=C/c2ccc(O)c(OC)c2)ccc1O,u,1.3,7.5,55.2*!
CCOc1ccc(C(c2c(O)cc(C)n(Cc3ccco3)c2=O)N2CCN(c3ccccc3)CC2)cc1 (centres undefined),x,25.8,x,0.3
CC1CCN(C(=O)Cn2c(=O)n(Cc3ccc4c(c3)OCO4)c(=O)c3ccccc32)CC1,8.5,-5.7,6.7,2.4
O=C(N/N=C\c1ccc(Cl)s1)c1ccc(Cn2cccn2)o1,u,-3.5,-23.1,-0.1
O=C(Cn1ncc2c3ccccc3n(Cc3ccccc3F)c2c1=O)NCc1ccccc1Cl,x,1.0,x,1.3
Nc1cccc(N2C(=O)c3cccc4c(N)ccc(c34)C2=O)c1,26.4,-22.8,-6.5,55.4*
S=C(Nc1ccccc1Cl)N(Cc1ccccc1)Cc1ccccn1,-9.0,44.9,132.2*,1.6
COc1cc(/C=C/C(=O)/C=C(O)/C=C/c2ccc(O)c(OC)c2)ccc1O,u,1.9,5.1,u
CCN(CC)S(=O)(=O)c1ccc2c(c1)nc(CN(C)C(=O)Nc1ccc(F)cc1)n2C,x,u,x,-0.8
CN1/C(=C\C=C2/SC(=S)NC2=O)C(C)(C)c2ccccc21,u,-1.8,-1.3,85.4*
Cc1ccc(S(=O)(=O)Oc2ccccc2-c2ccccc2)cc1,x,-23.7,x,99.6*
CCCN1CCN(C(=O)Nc2ccc(C(=O)OCC)cc2)CC1,2.9,-2.4,-8.1,0.3
CC(C)c1nn2c(=O)cc(COC(=O)COc3ccccc3F)nc2s1,x,-19.4,x,-0.5
SMILES,TRPV1 agonist,TRPML1 inh,TRPV1 potentiator,TRPML1 ag
Cc1ccc(CNC(=O)CSCc2ccccc2)cc1,u,1.5,-7.2,1.2
CC(=O)c1cccc(NC(=O)CSc2nc3ccccc3nc2Cc2ccc(F)cc2)c1,x,20.0,x,-0.2
C=C(C)c1cccc(C(C)(C)NC(=O)Nc2cccnc2)c1,97.6*,-9.4,u,-0.3
Cc1nc(C(C)NC(=O)c2cc(COc3ccc(C)c(C)c3)on2)c(C)s1 (centres undefined),19.1,11.2,4.4,1.3
COc1ccc(CNC(=O)COc2cc3c(c4oc(=O)cc(C)c24)CCC(C)(C)O3)cc1OC,80.7*,x,4.7,x
COc1ccc(NC(=O)N2CCN3CCCCC3C2)cc1OC (centres undefined),x,-50.6*,x,0.8
O=C(Nc1ccc(Br)cc1)c1cc2ccccn2n1,84.8*,-0.7,-26.0,0.9
O=C(CN1CCN(CC(=O)Nc2ccccc2Cl)CC1)NCC1(N2CCCCC2)CCCCC1,-0.3,-12.1,16.4,1.4
CN(C)c1ccc(N=Nc2ccnc3ccccc23)cc1,x,x,x,-0.6
O=C(Nc1ccncc1)C1CCN(S(=O)(=O)c2ccccc2C(F)(F)F)CC1,82.8*,0.7,-5.3,-0.3
Fc1ccccc1CNC(=S)NCc1ccc(Cl)cc1,84.1*,23.3,9.2,-0.3
CC(C)CC(c1nnnn1C(C)C)N1CCN(C(=O)c2ccco2)CC1 (centres undefined),-2.2,-3.7,6.3,0.4
CC[n+]1ccnc2ccccc21,x,x,x,0.1
CCn1ccc2cc(S(=O)(=O)N3CCCN(C(=O)Nc4ccccc4OC)CC3)ccc21,x,-3.7,x,3.3
CN(C)c1ccc(N=Cc2nc(-c3ccccc3)oc2OC(=O)c2cccc(Cl)c2)cc1,80.1*,9.2,-10.9,3.4
COc1ccc(N2CCN(C3CCCCC3NS(=O)(=O)c3ccc(Cl)cc3)CC2)cc1 (centres undefined),4.7,-16.7,25.3,62.7*
Cc1cc(NC(=O)CSc2nnc3c(C)cc4c(C)ccc(C)c4n23)no1,-1.4,-4.8,18.9,1.4
O=C(Nc1cccnc1)c1ccc(C(=O)Nc2cccnc2)cc1,-3.2,-13.7,3.2,-0.2
COc1cccc(-c2c(C(=O)O)cc(O)c3ccc(OC)cc23)c1,x,8.6,x,0.2
CCOC(=O)c1cccc(NC(=O)c2cc(S(=O)(=O)N3CCCC3)cn2C)c1,x,-3.2,x,-0.3
O=C1CSC(=S)N1/N=C/c1cc(Br)c(O)c(Br)c1,u,-13.3,-11.4,58.9*
CC(=O)c1ccc(NC(=O)NC2CCCc3ccccc32)cc1 (centres undefined),u,-6.2,-3.4,-0.6
COc1ccc(-c2cc(C(F)F)n3ncc(C(=O)Nc4cc(C)on4)c3n2)cc1,84.7*,2.6,-17.9,-0.4
Nc1ccc(S(=O)(=O)N2CCOCC2)cc1,x,x,x,-0.6
Cc1sc(NC(=O)C2CCCCC2)c(C#N)c1-c1ccccc1,0.9,-14.5,-4.2,83.2*
SMILES,TRPV1 agonist,TRPML1 inh,TRPV1 potentiator,TRPML1 ag
Cc1cccc(C(=O)NNC(=S)NC(=O)c2cccs2)c1,10.6,2.0,-6.3,66.2*
Cc1cc(=O)[nH]c2nnc(SCc3ccc(C(F)(F)F)cc3)n12,x,-11.1,x,2.3
Cc1nn(Cc2ccc(Cl)cc2)c(C)c1NC(=O)CCCn1nc(C)c([N+](=O)[O-])c1C,93.3*,6.7,5.9,1.7
COc1ccccc1Cn1c(=O)c2ccccc2n2c(SCC(=O)N3CCCCC3)nnc12,4.7,-60.7*,-8.2,2.1
CC(C)c1nnc(N2C(=O)C(O)=C(C(=O)c3cccs3)C2c2ccccc2)s1 (centres undefined),103.4*,9.1,-5.0,u
O=C1NNC(c2ccccc2)=N/C1=C\c1ccccc1Cl,94.0*,-6.3,-13.9,0.5
CCCSCCCNC(=O)CN1C(=O)COc2ccc(S(=O)(=O)N3CCC(C)CC3)cc21,x,-8.0,x,1.7
CC1CC(C)CN(S(=O)(=O)c2ccc(C(C)(C)C)cc2)C1 (centres undefined),23.4,-13.1,2.1,56.1*
CCN(CC)S(=O)(=O)c1ccc(C(=O)Nc2ccc(Cc3ccncc3)cc2)cc1,80.7*,-2.3,2.3,2.0

# Source: PubChem (National Center for Advancing Translational Sciences (NCATS))
